Laboratory results: PubChem BioAssay AID1159580 (chemical genetic matrix, 2015)
Hit rate of the full screen: of about 5,500 compounds, about 2,000 (36%) were called active. Another 18% or so got no clear call; they are omitted. Rule as the data show it: active = normalized growth mostly below about 0.91 (no sharp cut-off); inconclusive = no clear call, values can overlap the other calls; inactive = mostly above about 0.92. Some of the results follow.

Assay: chemical genetic growth profiling, strain panel (AID 1159580);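 also: tested at 20 µM; growth read once vehicle control cultures reached saturation at 30 °C; 1 = growth at the plate median or of vehicle wells; lower values mean less growth of the strain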
Conditions: S. cerevisiae deletion strains, growth OD

Measured: normalized growth

O=C(NCC(c1ccccc1)c1c[nH]c2ccccc12)c1ccc(C(F)(F)F)cc1 (stereo unspecified)
inactive: locus YAR019C, strain CDC15, active compounds read low 0.974 | locus YBL105C, strain PKC1, active compounds read low 0.98 | locus YBR135W, strain CKS1, active compounds read low 0.998 | locus YBR136W, strain MEC1, active compounds read low 0.986 | locus YBR160W, strain CDC28, active compounds read low 0.981 | locus YDL017W, strain CDC7, active compounds read low 0.985 | locus YDL028C, strain MPS1, active compounds read low 0.993 | locus YDL101C, strain DUN1, active compounds read low 0.985 | locus YDL108W, strain KIN28, active compounds read low 0.992 | locus YDL132W, strain cdc53, active compounds read low 0.992 | locus YDL214C, strain PRR2, active compounds read low 1.15 | locus YDR052C, strain DBF4, active compounds read low 0.993 | locus YDR054C, strain cdc34, active compounds read low 0.984 | locus YDR226W, strain ADK1, active compounds read low 0.971 | locus YDR477W, strain SNF1, active compounds read low 0.98 | locus YER123W, strain YCK3, active compounds read low 0.971 | locus YER133W, strain GLC7, active compounds read low 0.979 | locus YFL009W, strain cdc4, active compounds read low 1.04 | locus YFL029C, strain CAK1, active compounds read low 0.989 | locus YFR003C, strain YPI1, active compounds read low 1.01 | locus YFR019W, strain FAB1, active compounds read low 0.984 | locus YFR028C, strain CDC14, active compounds read low 0.979 | locus YGR040W, strain KSS1, active compounds read low 1 | locus YGR052W, strain FMP48, active compounds read low 1.02 | locus YGR092W, strain DBF2, active compounds read low 0.993 | locus YHR079C, strain IRE1, active compounds read low 0.981 | locus YHR082C, strain KSP1, active compounds read low 1.04 | locus YHR205W, strain SCH9, active compounds read low 1.01 | locus YIL147C, strain SLN1, active compounds read low 0.985 | locus YJL095W, strain BCK1, active compounds read low 0.996 | locus YJL128C, strain PBS2, active compounds read low 0.932 | locus YJL157C, strain FAR1, active compounds read low 0.989 | locus YJR016C, strain ILV3, active compounds read low 0.99 | locus YJR066W, strain TOR1 (second series), active compounds read low 0.97 | locus YJR066W, strain TOR1, active compounds read low 0.998 | locus YKL048C, strain ELM1, active compounds read low 1 | locus YKL067W, strain YNK1, active compounds read low 0.948 | locus YKL101W, strain HSL1, active compounds read low 0.969 | locus YKL193C, strain SDS22, active compounds read low 0.994 | locus YKL203C, strain TOR2, active compounds read low 1.08 | locus YLR133W, strain CKI1, active compounds read low 0.992 | locus YLR403W, strain SFP1, active compounds read low 0.985 | locus YML070W, strain DAK1, active compounds read low 0.979 | locus YMR001C, strain CDC5, active compounds read low 0.991 | locus YMR205C, strain PFK2 (second series), active compounds read low 0.981 | locus YMR277W, strain FCP1, active compounds read low 0.965 | locus YNL006W, strain LST8, active compounds read low 1.01 | locus YNL020C, strain ARK1, active compounds read low 0.982 | locus YNL161W, strain CBK1, active compounds read low 0.995 | locus YNL183C, strain NPR1, active compounds read low 1.02 | locus YNL207W, strain RIO2, active compounds read low 0.979 | locus YNL222W, strain SSU72, active compounds read low 0.986 | locus YNL307C, strain MCK1 (second series), active compounds read low 0.954 | locus YOL078W, strain AVO1, active compounds read low 0.99 | locus YOL136C, strain PFK27, active compounds read low 0.963 | locus YOR061W, strain CKA2, active compounds read low 0.995 | locus YOR119C, strain RIO1, active compounds read low 1.02 | locus YOR231W, strain MKK1, active compounds read low 1.02 | locus YOR329C, strain SCD5, active compounds read low 0.995 | locus YPL031C, strain PHO85, active compounds read low 0.993 | locus YPL153C, strain RAD53, active compounds read low 0.967 | locus YPL204W, strain HRR25, active compounds read low 0.96 | locus YPL209C, strain IPL1, active compounds read low 0.994 | locus YPL256C, strain CLN2, active compounds read low 0.909 | locus YPR025C, strain CCL1, active compounds read low 0.997 | locus YPR106W, strain ISR1, active compounds read low 0.976 | locus YPR111W, strain DBF20, active compounds read low 0.956 | strain NNK1, active compounds read low 0.988 | strain TSCII, active compounds read low 0.978
active: locus YHR030C, strain SLT2, active compounds read low 0.807 | locus YLR113W, strain HOG1, active compounds read low 0.859
